ChEMBL document CHEMBL4513216, “Probing the Open Global Health Chemical Diversity Library for Multistage-Active Starting Points for Next-Generation Antimalarials” (ACS Infect Dis, 2020)
The campaign covered roughly 69,000 compounds. About 8,600 (12%) showed an effect of 50% or more. The sample holds strong results, similar compounds and a random draw of the others, so the mix is not that of the screen.

These compounds were tested on Plasmodium berghei (assay: Screen against P. berghei liver stage (PbLuc), transformed with Luciferase, at 10uM). Conditions: tested at 10 uM.
Assay type: functional, HepG2

| Structure (SMILES) | INHIBITION [%] |
| --- | --- |
| Cc1nn(C)c2nc(N(CCN(C)C)C3CCCC3)sc12 | 53 |
| OCCC1CN(c2ncnc3[nH]cnc23)CCN1Cc1cccs1 (centres undefined) | 53.7 |
| Fc1ccc(OCCNC2CCN(Cc3ccncc3)CC2)c(F)c1 | 61.3 |
| O=C(NCCn1ccnc1)N1CCCC1c1ccncc1 (centres undefined) | 31.9 |
| Cn1ccc(C(=O)NC2CCN(c3ncccn3)CC2)cc1=O | 18.4 |
| CC(C)c1nn(C)cc1CNC1CCOc2ccccc21 (centres undefined) | 31.8 |
| OCC1CCCCN1CCCNCc1cc(O)c2cc(F)ccc2n1 (centres undefined) | 25.7 |
| CN(CCc1cnn(C)c1)C(=O)CN1C(=O)OC[C@@H]1c1ccccc1 | 50.8 |
| CC(=O)N1CCCn2nc(CNS(=O)(=O)Cc3ccccc3)cc2C1 | -3.83 |
| CCSc1ncc(CN2CCN(c3nc(C)ncc3C)CC2)cn1 | 56.6 |
| Cc1nc(CCN2CCCCC2)n(-c2ccc(F)cc2)n1 | -8.19 |
| COc1cccc(S(=O)(=O)N2C[C@H](OC)[C@]3(CCCO3)C2)c1 | 28.5 |
| CC(CNC(=O)c1c[nH]nn1)Oc1cccc(Br)c1 (centres undefined) | -15 |
| CC(=O)N1CCN(CC=C(C)C)CC1 | 19.1 |
| Cc1n[nH]c(C2CN(C(=O)CCc3cscn3)CCO2)n1 (centres undefined) | 40.75 |
| Cc1sc(Br)cc1S(=O)(=O)NCCCN | 8.08 |
| O=S1(=O)c2cnccc2OC(COc2ccccc2)CN1CC1CC1 (centres undefined) | 22.2 |
| Cc1nnc2n1CCN(CCOc1ccccc1C#N)C2 | 58.5 |
| CN(C)CCO[C@H]1CN(C(=O)c2cccs2)[C@@H]2COC[C@H]12 | -19.1 |
| O=C(NCCCN1CCOCC1)c1cccc(OCc2ccccc2)c1 | 30 |
| C1CN(CC2CC2)C(COCC2CC2)c2nnn(CC3CC3)c21 (centres undefined) | 15.6 |
| Cc1cc(C)n(C2CN(C(=O)Cn3c(C)cc(=O)c4ccccc43)C2)n1 | 29.1 |

| Structure (SMILES) | INHIBITION [%] |
| --- | --- |
| CC(=O)Nc1ccc(Cl)c(C(=O)N(C)C(C)c2ccon2)c1 (centres undefined) | 18.3 |
| COCC1COCCC12CCN(C(=O)CC1Cc3ccccc3C1)CC2 (centres undefined) | 23.6 |
| Cc1cc(N(C)CC2COc3ccccc3O2)nc(C)n1 (centres undefined) | 83.5 |
| Cn1cccc(NC(=O)NCCOCc2ccccc2)c1=O | 28.5 |
| NC(=O)CC1CCCN(c2cncc(SCc3ccccc3)n2)C1 (centres undefined) | -13.7 |
| COCc1nc2cc(NCc3sc(C)nc3C)ccc2o1 | 65.4 |
| Cc1ccccc1-n1cc(CNC(=O)CC2C(=O)NCCN2C)cn1 (centres undefined) | 4.68 |
| Cc1nc(CN2CCN(C)C(=O)C23CCN(CC2CCCC2)CC3)cs1 | 49.4 |
| c1cnc(NC2COC3(CCN(Cc4ccoc4)CC3)C2)nc1 (centres undefined) | 3.25 |
| O=C(COCc1nc(-c2ccncc2)no1)N1CCOCC1 | 1.06 |
| CCN(Cc1ccc(O)c(C(=O)O)c1)CC1CCOCC1 | 7.65 |
| CCOc1ccc(C(=O)N2CCCC2Cn2cc(C)cn2)cn1 (centres undefined) | 28.55 |
| CN(C)CC(=O)N1CCC2(CC1)CN(c1ncccn1)CCO2 | 83.5 |
| COCCN(Cc1nc2c(cnn2C)c(=O)[nH]1)C(C)COC (centres undefined) | -7.35 |
| CCOC(=O)N1[C@@H](c2ccco2)[C@@H](C(=O)NC)C[C@]12CCCCNC2=O | 42.7 |
| Cc1ccc(C)c(S(=O)(=O)CCN2CCCC2Cn2cccn2)c1 (centres undefined) | 4.93 |
| Cc1noc(C)c1C(=O)N1Cc2ncn(C)c2C(COCC(C)C)C1 (centres undefined) | 36.7 |
| CC(C)c1noc(CN2CCOCC2C)n1 (centres undefined) | 17.5 |
| Cn1c(=O)c2cc(C(=O)NCCOCC(F)(F)F)ccc2n(C)c1=O | 27.8 |
| O=C1CC(c2cccnc2)C2(CCN(C(=O)c3ccncc3)CC2)N1 (centres undefined) | 33.5 |
| Cc1nn(-c2ncnc3[nH]cnc23)c2c1C(C(C)(C)C)CC(=O)N2 (centres undefined) | -4.35 |
| CC(C)N[C@@H]1CO[C@H](CNC(=O)Nc2ccccc2)[C@H]1O | 50.2 |

| Structure (SMILES) | INHIBITION [%] |
| --- | --- |
| CCCNc1ncc(CN2C[C@@H]3CC[C@H]2CN(C2CCOCC2)C3)cn1 | 1.98 |
| CCn1ncc(S(=O)(=O)N[C@@H]2CC[C@@H](n3ccnc3C)[C@@H]2O)c1C | 4.9 |
| CN1[C@@H](C(=O)NCC2CC2)C[C@H]2CN(Cc3ccsc3)C[C@H]21 | -14.7 |
| FC(F)(F)c1ccc(-c2cc(NC3CCNCC3)nc3[nH]ccc23)nc1 | 18.5 |
| CS(=O)(=O)N1CCC(NCC2(N3CCOCC3)CCCCC2)CC1 | 49 |
| Cc1nc(C)n(CC2CCCN(CCC(=O)NC3CCCCC3)C2)n1 (centres undefined) | -4.16 |
| CCOc1ncccc1CNC(=O)N1CCCC1c1ccsc1 (centres undefined) | 40.9 |
| CCS(=O)(=O)c1ccc2oc([C@H]3CCN(Cc4ccccc4)C3)nc2c1 | -81.2 |
| CN(C)CCOCC1CN(Cc2ccncc2)Cc2nnn(C)c21 (centres undefined) | 3.58 |
| CC1(C)Cc2ccc(C(=O)NC3CCOCC3)c(O)c2O1 | -42.8 |
| Cc1nc(C(=O)N2CCN(S(=O)(=O)N(C)C)CC2)c(-c2ccccc2)s1 | 36.6 |
| CC(C)c1nnc2n1CCN(Cc1nc(-c3ccoc3)no1)C2 | 17.45 |
| O=C(Cc1cccnc1)N1CCCC2(CCN(C3CCOCC3)C2)C1 (centres undefined) | -62.2 |
| O=C(c1cc2c(s1)CCOC2)N1CCCC1Cn1cccn1 (centres undefined) | 8.64 |
| CN(CCCc1cnn(C)c1)C(=O)C1CCN(C(=O)C2CCC2)CC1 | 38.7 |
| O=C(c1ccc(NC2CC2)nc1)N1CCC(Nc2cccnn2)CC1 | 11.6 |
| O=C(N1CCCC1)N1CCc2ncnc(C3CCOC3)c2CC1 (centres undefined) | 31.8 |
| CN(Cc1ccccn1)C1CCCN(Cc2noc(C3CC3)n2)C1 (centres undefined) | 16.9 |
| NC1CCc2nc(-c3cccnc3)nc(Nc3ccc(F)cc3)c2C1 (centres undefined) | 63.85 |
| Cc1ccc(CCC(C)NC2CCN(C(N)=O)CC2)cc1 (centres undefined) | -4.15 |
